Unmarked numbers belong to inactive results. Records with an inconclusive call do not appear. Where a call stands in place of a potency, no number is given. Activity calls are given as the source filed them. Unless noted, calls follow the shape of the dose curve; as a rule, active = well fitted curve in the direction sought with a large enough effect in the repeat runs; inconclusive = weak or mixed curves; inactive = no such curve, though single readings can be large; an effect the other way counts as inactive or inconclusive.
Experiments:
[1] = qHTS assay to identify small molecule agonists of the hypoxia (HIF-1) signaling pathway (AID 1224846; active = well fitted activation curve with a large enough effect in the signal ratio in the repeat runs, not every such curve was filed as active; the % refers to the signal ratio)
How it was run: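 In ME-180 cells bearing an HRE-bla construct, 17 h treatment with DMSO-dissolved compounds at 37C was followed by CCF4-AM loading to quantify reporter induction.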

[2] = qHTS assay to identify small molecule agonists of H2AX - cell viability counter screen (AID 1224847; calls by dose curve;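 also: wild-type CHO-K1 cells; top concentration of the series differs between compounds; nearly all actives have a fitted effect of over 30% in size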)
How it was run: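 CHO-K1 cells plated overnight at 37C, then exposed 3 h at 37C to compounds at 15 concentrations (0.76% DMSO final). Viability by CellTiter-Glo luminescence after 30 min at room temperature.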

[3] = qHTS assay to identify small molecule antagonists of the estrogen related receptor (ERR) signaling pathway from Tox21 library (AID 1224848); also: nearly all actives have a fitted effect of over 50% in size
How it was run: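 Quantitative high-throughput format: ERR reporter cells (2,000/well) pre-incubated 6 h, treated 18 h at 37 C with compounds in DMSO alongside positive and negative controls, then read by ONE-Glo luminescence.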

[4] = qHTS assay to identify small molecule agonists of the estrogen related receptor (ERR) signaling pathway from Tox21 library (AID 1224849; calls by dose curve; also: nearly all actives have a fitted effect of over 15% in size); details: ERR reporter cell line, ONE-Glo luciferase, 18 h; at 92.4 µM (top of the series) unless noted
How it was run: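 Reporter cells (ERR, NTP source) treated with Tox21 10K compounds 18 h, 37 C. Readout: ONE-Glo luminescence, 30 min RT.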

[5] = qHTS RealTime-Glo MT Cell Viability Assay in HepG2 cells - 24 hour (AID 1224867); also: nearly all actives have a fitted effect of over 50% in size
How it was run: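 HepG2 suspension premixed with RealTime-Glo reagents is plated at 600 cells per well and left 5 h at 37 C/5% CO2. Compounds in DMSO then go in, and bioluminescence reflecting viable cell number is recorded over 40 h.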

[6] = qHTS RealTime-Glo MT Cell Viability Assay in HEK293 cells - 32 hour (AID 1224868); also: nearly all actives have a fitted effect of over 50% in size; also: potency is read from the fitted curve at half-maximal effect; as to activity change, negative = cytotoxic: top concentration of the series differs between compounds
How it was run: (§1)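 Reads taken at 0, 8, 16, 24, 32 and 40 h from the same wells. HEK293 cells (600/well) carried RealTime-Glo reagents from seeding, with compound added after a 5 h settle at 37 C.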

[7] = A CellTox Green Cytotoxicity Assay to monitor cytotoxicity in HEK293 cells - 0 hour (AID 1224869); also: nearly all actives have a fitted effect of over 50% in size
How it was run: (§2)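 Homogeneous no-lysis format: HEK293 cell suspension mixed with CellTox Green reagent, seeded, incubated 5 h at 37 C/5% CO2, then dosed by pintool with compound in DMSO.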

[8] = qHTS RealTime-Glo MT Cell Viability Assay in HepG2 cells - 40 hour (AID 1224870); also: nearly all actives have a fitted effect of over 50% in size
How it was run: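 HepG2 cells (600/well) mixed with RealTime-Glo MT reagent, settled 5 h at 37 C/5% CO2 before compound addition. Nonlytic NanoLuc luminescence from viable-cell prosubstrate reduction read repeatedly during 40 h treatment at 37 C.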

[9] = A CellTox Green Cytotoxicity Assay to monitor cytotoxicity in HEK293 cells - 40 hour (AID 1224871); also: nearly all actives have a fitted effect of over 45% in size
How it was run: as §2

[10] = qHTS RealTime-Glo MT Cell Viability Assay in HEK293 cells - 16 hour (AID 1224872)
How it was run: as §1

In the case of CC1=CP(=O)(c2ccccc2)CC1 (stereo not drawn), the outcome [1] is reported as “inactive”, the Potency [2] is reported as “inactive” and the Potency [3] is reported as “inactive”. For the same molecule, the activity change, positive = activation [4] was -5.03%, the Potency [5] was “inactive” and the Potency [6] was “inactive”. The Potency [7] was “inactive”, the Potency [8] was “inactive” and the Potency [9] was “inactive”. For the same molecule, the Potency [10] was “inactive”.
In the case of CC[N+](CC)(CC)Cc1ccccc1, the outcome [1] is reported as “inactive”, the Potency [2] is reported as “inactive” and the Potency [3] is reported as “inactive”. The activity change, positive = activation [4] was -4.7%, the Potency [5] was “inactive” and the Potency [6] was “inactive”. For the same molecule, the Potency [7] was “inactive”, the Potency [8] was “inactive” and the Potency [9] was “inactive”. The Potency [10] was “inactive”.
For CCc1cccc(CC)c1N(COC)C(=O)CS(=O)(=O)O, the outcome [1] was “inactive”, the Potency [2] was “inactive” and the Potency [3] was “inactive”. For the same molecule, the activity change, positive = activation [4] was -4.79%, the Potency [5] was “inactive” and the Potency [6] was “inactive”. For the same molecule, the Potency [7] was “inactive”, the Potency [8] was “inactive” and the Potency [9] was “inactive”. The Potency [10] was “inactive”.
CCCCCCCCCCCCCCCCCO showed an activation [1] of -0.342% [at 15.8 µM], an activity change, negative = cytotoxicity [2] of -0.549% [at 31.6 µM] and an activity, negative = inhibition [3] of -9.79% [at 19 µM]. It also gave an activity change, positive = activation [4] of -4.89% [at 19 µM], an activity change, negative = cytotoxicity [5] of 0.355% [at 15.8 µM] and an activity change, negative = cytotoxic [6] of 6.41% [at 15.8 µM]. It also gave a cytotoxicity [7] of -13.6% [at 15.8 µM], an activity change, negative = cytotoxic [8] of -3.35% [at 15.8 µM] and a cytotoxicity increase [9] of -18.9% [at 15.8 µM]. For the same molecule, the activity change, negative = cytotoxicity [10] was -0.33% [at 15.8 µM].
In the case of CC1=CCC(=O)O1, the outcome [1] is reported as “inactive”, the Potency [2] is reported as “inactive” and the Potency [3] is reported as “inactive”. For the same molecule, the activity change, positive = activation [4] was 8.22%, the Potency [5] was “inactive” and the Potency [6] was “inactive”. For the same molecule, the Potency [7] was “inactive”, the Potency [8] was “inactive” and the Potency [9] was “inactive”. For the same molecule, the Potency [10] was “inactive”.
In the case of Cc1ccc(CCn2c3c(c4cc(Cl)ccc42)CN(C)CC3)cn1, the outcome [1] is reported as “inactive”, the Potency [2] is reported as “inactive” and the Potency [3] is reported as “inactive”. The activity change, positive = activation [4] was 48.3% [at 42.5 µM] (active), the Potency [5] was “inactive” and the Potency [6] was 19 µM (active). For the same molecule, the Potency [7] was “inactive”, the Potency [8] was “inactive” and the Potency [9] was “inactive”.
In the case of C=CC/C=C/C/C=C/C/C=C/C, the outcome [1] is reported as “inactive”, the Potency [2] is reported as “inactive” and the Potency [3] is reported as “inactive”. For the same molecule, the activity change, positive = activation [4] was 3.56%, the Potency [5] was “inactive” and the Potency [6] was “inactive”. For the same molecule, the Potency [7] was “inactive”, the Potency [8] was “inactive” and the Potency [9] was “inactive”. For the same molecule, the Potency [10] was “inactive”.
For NC(=O)c1ccccc1N, the outcome [1] was “inactive”, the Potency [2] was “inactive” and the Potency [3] was “inactive”. The activity change, positive = activation [4] was -2.02%, the Potency [5] was “inactive” and the Potency [6] was “inactive”. For the same molecule, the Potency [7] was “inactive”, the Potency [8] was “inactive” and the Potency [9] was “inactive”. The Potency [10] was “inactive”.
For [O]=[Zr], the outcome [1] was “inactive”, the Potency [2] was “inactive” and the Potency [3] was “inactive”. For the same molecule, the activity change, positive = activation [4] was 5.09%, the Potency [5] was “inactive” and the Potency [6] was “inactive”. For the same molecule, the Potency [7] was “inactive”, the Potency [8] was “inactive” and the Potency [9] was “inactive”. The Potency [10] was “inactive”.
With CCOC(/C=C(\C)CCC=C(C)C)OCC the outcome [1] was “inactive”, the Potency [2] was “inactive” and the Potency [3] was “inactive”. For the same molecule, the activity change, positive = activation [4] was 4.73%, the Potency [5] was “inactive” and the Potency [6] was “inactive”. The Potency [7] was “inactive”, the Potency [8] was “inactive” and the Potency [9] was “inactive”. For the same molecule, the Potency [10] was “inactive”.
For OCCCCl, the outcome [1] was “inactive”, the Potency [2] was “inactive” and the Potency [3] was “inactive”. The activity change, positive = activation [4] was -6.99%, the Potency [5] was “inactive” and the Potency [6] was “inactive”. For the same molecule, the Potency [7] was “inactive”, the Potency [8] was “inactive” and the Potency [9] was “inactive”. The Potency [10] was “inactive”.
With CCOC(OCC)C(=O)c1ccccc1 the outcome [1] was “inactive”, the Potency [2] was “inactive” and the Potency [3] was “inactive”. The activity change, positive = activation [4] was 1.64%, the Potency [5] was “inactive” and the Potency [6] was “inactive”. The Potency [7] was “inactive”, the Potency [8] was “inactive” and the Potency [9] was “inactive”. The Potency [10] was “inactive”.
For Cc1ccc(O)cn1, the outcome [1] was “inactive”, the Potency [2] was “inactive” and the Potency [3] was “inactive”. For the same molecule, the activity change, positive = activation [4] was 9.23%, the Potency [5] was “inactive” and the Potency [6] was “inactive”. For the same molecule, the Potency [7] was “inactive”, the Potency [8] was “inactive” and the Potency [9] was “inactive”. For the same molecule, the Potency [10] was “inactive”.
Work on CCN1CCN(c2cc(-c3ccc(F)cc3)c3c(n2)CCCCCC3)CC1 yielded an activation [1] of 1.71% [at 15.8 µM], an activity change, negative = cytotoxicity [2] of -6.38% [at 31.6 µM] and an activity, negative = inhibition [3] of -10.2% [at 19 µM]. For the same molecule, the activity change, positive = activation [4] was -5.69% [at 19 µM], the activity change, negative = cytotoxic [6] was -11.6% [at 15.8 µM] and the cytotoxicity [7] was -14.4% [at 15.8 µM]. It also gave an activity change, negative = cytotoxic [8] of -8.41% [at 15.8 µM], a cytotoxicity increase [9] of 9.69% [at 15.8 µM] and an activity change, negative = cytotoxicity [10] of 2.72% [at 15.8 µM].
With COc1cccc(CCc2ccccc2OCC(CN(C)C)OC(=O)CCC(=O)O)c1 (stereo not drawn) the outcome [1] was “inactive”, the Potency [2] was “inactive” and the Potency [3] was “inactive”. The activity change, positive = activation [4] was -1.11% [at 42.5 µM], the Potency [7] was “inactive” and the Potency [8] was “inactive”. For the same molecule, the Potency [9] was “inactive” and the Potency [10] was “inactive”.
For Cc1cnccn1, the outcome [1] was “inactive”, the Potency [2] was “inactive” and the Potency [3] was “inactive”. For the same molecule, the activity change, positive = activation [4] was -1.47%, the Potency [5] was “inactive” and the Potency [6] was “inactive”. The Potency [7] was “inactive”, the Potency [8] was “inactive” and the Potency [9] was “inactive”. For the same molecule, the Potency [10] was “inactive”.
With CO[Si](CCC1CCC2OC2C1)(OC)OC (stereo not drawn) the outcome [1] was “inactive”, the Potency [2] was “inactive” and the Potency [3] was “inactive”. For the same molecule, the activity change, positive = activation [4] was 0.732%, the Potency [6] was “inactive” and the Potency [7] was “inactive”. The Potency [8] was “inactive”, the Potency [9] was “inactive” and the Potency [10] was “inactive”.
In the case of NCCCCCCNCCCCCCN, the outcome [1] is reported as “inactive”, the Potency [2] is reported as “inactive” and the Potency [3] is reported as “inactive”. For the same molecule, the activity change, positive = activation [4] was -13.7%, the Potency [6] was “inactive” and the Potency [7] was “inactive”. For the same molecule, the Potency [8] was “inactive”, the Potency [9] was “inactive” and the Potency [10] was “inactive”.
With CC(C)CCOCCC(C)C the outcome [1] was “inactive”, the Potency [2] was “inactive” and the Potency [3] was “inactive”. For the same molecule, the activity change, positive = activation [4] was -1.03%, the Potency [5] was “inactive” and the Potency [6] was “inactive”. For the same molecule, the Potency [7] was “inactive”, the Potency [8] was “inactive” and the Potency [9] was “inactive”. The Potency [10] was “inactive”.
In the case of ClC/C=C\CCl, the outcome [1] is reported as “inactive”, the Potency [2] is reported as “inactive” and the Potency [3] is reported as “inactive”. For the same molecule, the activity change, positive = activation [4] was -4.37%, the Potency [5] was “inactive” and the Potency [6] was “inactive”. The Potency [7] was “inactive”, the Potency [8] was “inactive” and the Potency [9] was “inactive”. The Potency [10] was “inactive”.
In the case of CCNc1nc(NC(C)CC)nc(OC)n1 (stereo not drawn), the outcome [1] is reported as “inactive”, the Potency [2] is reported as “inactive” and the Potency [3] is reported as “inactive”. For the same molecule, the activity change, positive = activation [4] was 10.4%, the Potency [6] was “inactive” and the Potency [7] was “inactive”. For the same molecule, the Potency [8] was “inactive”, the Potency [9] was “inactive” and the Potency [10] was “inactive”.
With CCCCCCCCCCc1ccccc1 the outcome [1] was “inactive”, the Potency [2] was “inactive” and the Potency [3] was “inactive”. For the same molecule, the activity change, positive = activation [4] was 0.758%, the Potency [5] was “inactive” and the Potency [6] was “inactive”. For the same molecule, the Potency [7] was “inactive”, the Potency [8] was “inactive” and the Potency [9] was “inactive”. For the same molecule, the Potency [10] was “inactive”.
